# Experimental data: the antibiotic and cytotoxicity screens of Wong et al. (2023)
# The campaign covered roughly 39,000 compounds. About 3,300 (8.5%) were called active. The full list was thinned out, with actives kept by preference.
# System: HepG2
# Assay: cytotoxicity call (relative viability < 0.9)
# Conditions: 10 µM
row,SMILES,cytotoxicity call
1,C[C@H]1CN([C@@H](C)CO)C(=O)c2cc(NC(=O)CCCCCC(=O)Nc3ccccc3N)ccc2O[C@H]1CN(C)CC1CCCCC1,active
2,CC(=O)O[C@H]1[C@H](Oc2cc(O)cc(O)c2C(=O)c2cc(O)cc(O)c2)O[C@H](CO)[C@@H](OC(=O)c2ccccc2)[C@@H]1O,inactive
3,CCC(=O)Nc1ccc2c(c1)OC[C@@H](C)N(S(=O)(=O)c1cn(C)cn1)C[C@@H](C)[C@H](OC)CN(C)C2=O,inactive
4,CN(C)CC(=O)N1CC2(C1)[C@H](c1ccccc1)[C@H](CO)N2S(C)(=O)=O,inactive
5,CC(=O)c1ccc(F)c(Cl)c1,inactive
6,COc1cccc(S(=O)(=O)N(C)C[C@H]2Oc3ncc(C#CCC(C)C)cc3C(=O)N([C@H](C)CO)C[C@@H]2C)c1,active
7,COc1ccc(CN(C)C[C@@H]2OCCCC[C@@H](C)Oc3ccc(NC(=O)NC(C)C)cc3C(=O)N([C@H](C)CO)C[C@@H]2C)cc1,inactive
8,C[C@H](CO)N1C[C@H](C)[C@H](CN(C)S(=O)(=O)c2cn(C)cn2)Oc2cc(C#Cc3ccccc3)ccc2S1(=O)=O,inactive
9,COc1ccc(S(=O)(=O)Nc2cccc3c2O[C@H](CN(C)Cc2ccc(Oc4ccccc4)cc2)[C@@H](C)CN([C@H](C)CO)C3=O)cc1,inactive
10,CN(C)C(=O)C[C@H]1CC[C@H](NC(=O)C2CCOCC2)[C@H](CO)O1,inactive
11,CC(C)(C)[S@@](=O)N1Cc2cc(C(=O)NCc3ccc4c(c3)OCO4)nc(-c3cccc(-c4cccnc4)c3)c2[C@H]1CCO,inactive
12,CNC(=O)Cc1cnc(N)s1,inactive
13,COc1ccc([C@@H]2CC=CC[C@H](C)Oc3ccccc3C(=O)N(C)[C@H](Cc3ccccc3)C(=O)N2)c(OC)c1,inactive
14,C[C@H]1CN([C@@H](C)CO)C(=O)Cc2cc(NC(=O)CCC(F)(F)F)ccc2O[C@@H]1CN(C)S(C)(=O)=O,inactive
15,CN1C(=O)c2cc(NC(=O)Nc3ccccc3F)ccc2OC[C@H]2O[C@@H](CC(=O)Nc3cccc(Cl)c3)CC[C@@H]21,active
16,Oc1cccc(O)c1O,inactive
17,C[C@@H]1CCCCO[C@H](CN(C)C(=O)Nc2ccc(C(F)(F)F)cc2)[C@@H](C)CN([C@@H](C)CO)C(=O)c2cc(NS(=O)(=O)c3ccccc3)ccc2O1,inactive
18,C[C@@H]1CCCCO[C@@H](CN(C)CC2CCCCC2)[C@H](C)CN([C@H](C)CO)C(=O)c2cc(NC(=O)Nc3ccc4c(c3)OCO4)ccc2O1,inactive
19,COc1cccc(S(=O)(=O)N2C[C@H](O)COC[C@@H]3O[C@H](CC(=O)N4CCN(c5ccccc5)CC4)CC[C@H]32)c1,inactive
20,C[C@@H]1CN([C@@H](C)CO)C(=O)c2cccc(NC(=O)Nc3ccc4c(c3)OCO4)c2O[C@H]1CN(C)Cc1ccc(Oc2ccccc2)cc1,inactive
21,C[C@H]1CN([C@@H](C)CO)C(=O)Cc2cc(NS(=O)(=O)c3ccc(Cl)cc3)ccc2O[C@@H]1CN(C)Cc1ccc(-c2ccccc2)cc1,inactive

row,SMILES,cytotoxicity call
1,C[C@H]1CN([C@@H](C)CO)S(=O)(=O)c2ccc(C#CC3(O)CCCC3)cc2O[C@H]1CN(C)C(=O)c1ccncc1,inactive
2,COc1ccc(NC(=O)Nc2cccc3c2O[C@@H](CN(C)C(=O)Nc2cccc4ccccc24)[C@H](C)CN([C@@H](C)CO)C3=O)cc1,inactive
3,COc1ccc(NC(=O)N(C)C[C@H]2Oc3ncc(C#CC(C)C)cc3C(=O)N([C@H](C)CO)C[C@H]2C)cc1,inactive
4,C[C@@H]1CCCCO[C@H](CN(C)S(=O)(=O)c2ccccc2)[C@@H](C)CN([C@@H](C)CO)C(=O)c2cc(NS(=O)(=O)c3cn(C)cn3)ccc2O1,inactive
5,NC[C@@H]1O[C@H](C23CC4CC(CC(C4)C2)C3)Cc2c1ccc(O)c2O,inactive
6,C[C@H](CO)N1C[C@H](C)[C@@H](CN(C)S(C)(=O)=O)Oc2ccc(NC(=O)Nc3ccc(C(F)(F)F)cc3)cc2CC1=O,inactive
7,CCCNC(=O)Nc1ccc2c(c1)OC[C@H](C)N(C(=O)C1CCOCC1)C[C@@H](C)[C@@H](OC)CN(C)C2=O,inactive
8,CNC[C@@H]1Oc2cc(C#CCN(C)C)ccc2S(=O)(=O)N([C@H](C)CO)C[C@@H]1C,inactive
9,Cc1noc(C)c1NC(=O)Nc1cccc2c1O[C@@H](CN(C)C(=O)Nc1ccc(C(F)(F)F)cc1)[C@@H](C)CN([C@H](C)CO)C2=O,inactive
10,C[C@H]1CN([C@@H](C)CO)C(=O)c2cc(NC(=O)Nc3cccc4ccccc34)ccc2O[C@H]1CN(C)S(=O)(=O)c1cccs1,inactive
11,Cc1ccc(-c2ccc3c(c2)O[C@@H](CN(C)C(=O)NC(C)C)[C@H](C)CN([C@@H](C)CO)S3(=O)=O)cc1,inactive
12,C[C@H](CO)N1C[C@H](C)[C@@H](CN(C)C(=O)Nc2ccc(F)cc2)OCCCC[C@H](C)Oc2ccc(NC(=O)C3CCCCC3)cc2C1=O,inactive
13,Cn1cnc(S(=O)(=O)N[C@@H]2CC[C@H](CC(=O)NCC3CC3)O[C@H]2CO)c1,inactive
14,C[C@@H]1CN([C@@H](C)CO)C(=O)c2cc(NC(=O)Nc3cccc4ccccc34)ccc2O[C@@H](C)CCCCO[C@@H]1CN(C)S(=O)(=O)c1ccc(F)cc1,inactive
15,C[C@@H]1CCCCO[C@H](CN(C)S(=O)(=O)c2cccs2)[C@H](C)CN([C@H](C)CO)C(=O)c2cc(NC(=O)c3ccccc3)ccc2O1,inactive
16,COc1ccc(cc1)S(=O)(=O)N1CC[C@]2(CC1)CN([C@@H](CO)c1c2c2ccc(cc2n1C)OC)C(=O)CN(C)C,inactive
17,C[C@@H]1CCCCO[C@H](CN(C)Cc2ccc3c(c2)OCO3)[C@H](C)CN([C@H](C)CO)C(=O)c2cc(NC(=O)c3ccccc3)ccc2O1,inactive
18,CC(C)CC#Cc1ccc2c(c1)O[C@H](CN(C)S(=O)(=O)c1ccc(F)cc1)[C@@H](C)CN([C@@H](C)CO)S2(=O)=O,inactive
19,C[C@@H]1CCCCO[C@@H](CN(C)C(=O)Nc2ccccc2)[C@@H](C)CN([C@@H](C)CO)C(=O)c2cc(NC(=O)CCC(F)(F)F)ccc2O1,inactive
20,C[C@@H]1CCCCO[C@H](CN(C)Cc2ccc(C(F)(F)F)cc2)[C@@H](C)CN([C@H](C)CO)C(=O)c2cc(NC(=O)Nc3ccc(F)cc3)ccc2O1,inactive
21,CC(C)c1c(O)ccc2c1CCC1C(C)(C)C(=O)CCC21C (stereo not drawn),inactive

row,SMILES,cytotoxicity call
1,CO[C@@H]1CN(C)C(=O)c2cc(NC(=O)Nc3ccccc3F)ccc2OC[C@H](C)N(CCC(F)(F)F)C[C@@H]1C,inactive
2,CN1C(=O)c2cc(NC(=O)Nc3ccccc3F)ccc2OC[C@H]2O[C@@H](CC(=O)NCc3ccc(-c4ccccc4)cc3)CC[C@@H]21,inactive
3,C[C@H]1CN([C@@H](C)CO)C(=O)c2cc(C3=CCCC3)cnc2O[C@H]1CN(C)C(=O)c1ccc2c(c1)OCO2,active
4,C[C@H]1CN([C@@H](C)CO)C(=O)Cc2cc(NS(=O)(=O)c3ccccc3)ccc2O[C@H]1CN(C)Cc1ccc(Cl)c(Cl)c1,inactive
5,C[C@@H]1CCCCO[C@@H](CN(C)S(=O)(=O)c2ccc(F)cc2)[C@H](C)CN([C@H](C)CO)C(=O)c2cc(NC(=O)C3CCCCC3)ccc2O1,active
6,COc1ccc2c3c([nH]c2c1)[C@@H](CO)N(Cc1ccc(cc1)Cl)C[C@]13CCN(CC1)Cc1ccccc1,active
7,COCC#Cc1ccc([C@@H]2[C@@H](CO)N3C(=O)CN(C(=O)C4CCOCC4)C[C@H]23)cc1,inactive
8,C[C@@H]1CN([C@H](C)CO)C(=O)c2cc(NC(=O)Nc3ccc(C(F)(F)F)cc3)ccc2O[C@@H](C)CCCCO[C@H]1CN(C)C(=O)Nc1ccc(F)cc1,active
9,CC1=CC2(CO)C(=O)[C@]3(CO3)C1[C@H]1[C@]2(C)C=C(CO)C(=O)[C@]12CO2 (stereo partly drawn),inactive
10,C=CCCCCCCCCC(=O)Nc1ccccc1C,inactive
11,C[C@@H]1CCCCO[C@H](CN(C)Cc2ccncc2)[C@H](C)CN([C@@H](C)CO)C(=O)c2cc(NC(=O)C3CCCCC3)ccc2O1,active
12,C[C@@H]1CCCCO[C@@H](CN(C)S(=O)(=O)c2ccc(F)cc2)[C@@H](C)CN([C@@H](C)CO)C(=O)c2cc(NC(=O)c3ccccc3)ccc2O1,inactive
13,COc1ccc(S(=O)(=O)Nc2ccc3c(c2)C(=O)N([C@H](C)CO)C[C@H](C)[C@H](CN(C)Cc2ccc(C(F)(F)F)cc2)OCCCC[C@H](C)O3)cc1,inactive
14,Clc1ccc(CSc2nc3ccccc3s2)cc1,inactive
15,O=C(O)c1csc2ccccc12,inactive
16,C[C@H]1CN([C@@H](C)CO)C(=O)Cc2cc(NC(=O)Nc3ccc(C(F)(F)F)cc3)ccc2O[C@H]1CN(C)S(C)(=O)=O,inactive
17,COc1cccc(NC(=O)N(C)C[C@@H]2Oc3cc(C#Cc4ccncc4)ccc3S(=O)(=O)N([C@H](C)CO)C[C@@H]2C)c1,active
18,CCOc1ccc(CO[C@@H]2O[C@H](CO)[C@@H](O)[C@H](O)[C@H]2NC(C)=O)cc1OC,active
19,C[C@H](CO)N1C[C@H](C)[C@H](CN(C)CC2CC2)OCCCC[C@H](C)Oc2ccc(NC(=O)Nc3ccc4c(c3)OCO4)cc2C1=O,inactive
20,COc1cccc(-c2cn(CC[C@H]3CC[C@@H](NC(=O)CN(C)C)[C@H](CO)O3)nn2)c1,inactive
21,C[C@@H]1CN([C@H](C)CO)C(=O)c2c(c3ccccc3n2C)-c2ccccc2CO[C@@H]1CN(C)C(=O)Nc1cccc(C(F)(F)F)c1,active
